Experimental data reported in PubChem BioAssay (NCATS).
Records with an inconclusive call do not appear. A call without a number means that no potency is given here. Activity calls are given as the source filed them. The call rests on the fitted dose curve; in most records, active means well fitted curve in the direction sought with a large enough effect; inconclusive means small, poorly fitted or top-dose-only effect, or another doubt; inactive means no such curve, though single readings can be large; an effect the other way counts as inactive or inconclusive. Non-standard residues stand in square brackets, D forms with d. Residues, ends and D or L forms follow the SMILES beside them. Dip = N[C@H](C(=O)O)C(c1ccccc1)c1ccccc1

Experiments:
[1] = BET inhibitor-based combinations targeting novel dependencies in MECOM-rearranged (r) AML: UCSD-AML1 cell line (AID 2202235); further: nearly all actives have a fitted effect of over 40% in size
In short: (§1)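 Activity is given as area under the curve and as Z-AUC, mean-centred within each cell line. It comes from 11-point dose curves normalized to DMSO and empty wells. CellTiter-Glo luminescence was read after 48 hr drug exposure of 500 cells/well.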

[2] = BET inhibitor-based combinations targeting novel dependencies in MECOM-rearranged (r) AML: AML-194 cell line (AID 2202237; further: nearly all actives have a fitted effect of over 40% in size)
In short: (§2)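 Cells were plated at 500 per well and exposed to an 11-point dose series of each drug for 48 hr. Viability was measured by CellTiter-Glo luminescence, normalized to DMSO and empty-well controls, and summarized as AUC and per-cell-line Z-AUC.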

[3] = BET inhibitor-based combinations targeting novel dependencies in MECOM-rearranged (r) AML: AML-191 cell line (AID 2202236; further: nearly all actives have a fitted effect of over 35% in size)
In short: as §2

[4] = BET inhibitor-based combinations targeting novel dependencies in MECOM-rearranged (r) AML: HNT-34 cell line (AID 2202234); further: nearly all actives have a fitted effect of over 35% in size
In short: as §1

[5] = BET inhibitor-based combinations targeting novel dependencies in MECOM-rearranged (r) AML: MV-4-11 cell line (AID 2202233); further: nearly all actives have a fitted effect of over 45% in size
In short: as §1
Potency means the concentration at half of the fitted maximal effect.

## CCCCCCCCCCCCCC(=O)N[C@H](CO)[C@H](O)c1ccc([N+](=O)[O-])cc1
[1]
  Potency: inactive
[2]
  Potency: inactive

## O=C(Nc1cnccc1Cl)N1CCN(Cc2ccc3c(c2)OC(F)(F)O3)CC1
[1]
  Potency: inactive
[2]
  Potency: inactive

## CC[C@H](C)[C@@H]([C@@H](CC(=O)N1CCC[C@H]1[C@H](OC)[C@@H](C)C(=O)N[C@@H](Cc1ccccc1)c1nccs1)OC)N(C)C(=O)[C@@H](NC(=O)[C@H](C(C)C)N(C)C)C(C)C
[3]
  Potency: inactive
[2]
  Potency: inactive

## C=CC(=O)N1CC(N2CCN(C(=O)CNc3cc(C4(C)CC4)c(Cl)cc3O)CC2)C1
[1]
  Potency: inactive
[3]
  Potency: inactive
[2]
  Potency: inactive

## C/C(=C\C(=O)Nc1ccccc1C(=O)O)c1ccc2ccccc2c1
[4]
  Potency: inactive
[1]
  Potency: inactive
[2]
  Potency: inactive

## CN1CCN(Cc2ccc(Nc3ncc(Cl)c(Nc4ccccc4S(=O)(=O)N(C)C)n3)cc2)CC1
[4]
  Potency: 0.108 µM (active)
[1]
  Potency: 0.135 µM (active)
[3]
  Potency: 0.152 µM (active)
[2]
  Potency: 0.215 µM (active)

## C/C=C/C[C@@H](C)C(=O)[C@H]1C(=O)N[C@@H](C(C)C)C(=O)N(C)CC(=O)N(C)[C@@H](CC(C)C)C(=O)N[C@@H](C(C)C)C(=O)N(C)[C@@H](CC(C)C)C(=O)N[C@@H](C)C(=O)N[C@H](C)C(=O)N(C)[C@@H](CC(C)C)C(=O)N(C)[C@@H](CC(C)C)C(=O)N(C)[C@@H](C(C)C)C(=O)N1C
[5]
  Potency: 8.11 µM (active)
[3]
  Potency: 9.1 µM (active)

## O=C(CCNC(=O)c1ccc(OC(F)(F)F)cc1)N[C@@H]1CCCc2ccccc21
[1]
  Potency: inactive
[2]
  Potency: inactive

## CCOc1cc(CC(=O)N[C@@H](CC(C)C)c2ccccc2N2CCCCC2)ccc1C(=O)O
[4]
  Potency: inactive
[1]
  Potency: inactive
[3]
  Potency: inactive

## CN[C@@H](C)C(=O)N[C@H](C(=O)N1CCC[C@H]1C(=O)Nc1snnc1-c1ccccc1)C1CCCCC1
[4]
  Potency: inactive
[1]
  Potency: 1.86 µM (active)
[2]
  Potency: 3.32 µM (active)

## CC(C)c1onc(-c2c(Cl)cccc2Cl)c1COc1ccc(/C=C/c2cccc(C(=O)O)c2)c(Cl)c1
[1]
  Potency: inactive
[3]
  Potency: inactive
[2]
  Potency: inactive

## COc1c(Nc2ncc(Cl)c(N[C@H]3[C@H](C(N)=O)[C@@H]4C=C[C@@H]3C4)n2)ccc2c1CCC(N1CCOCC1)CC2 (some centres not stated)
[1]
  Potency: inactive
[3]
  Potency: 18.6 µM (active)
[2]
  Potency: inactive

## C=C1C[C@H]2C=Nc3cc(OCCCOc4cc5c(cc4OC)C(=O)N4CC(=C)C[C@H]4C=N5)c(OC)cc3C(=O)N2C1
[5]
  Potency: inactive
[1]
  Potency: inactive
[2]
  Potency: 0.0015 µM (active)

## CN(C)CCOc1ccc(/C(=C(/CCCl)c2ccccc2)c2ccccc2)cc1
[1]
  Potency: inactive

## Cc1nc(C)c(CN2CCN(C(c3ccc(F)cc3)c3ccc(F)cc3)CC2)nc1C
[5]
  Potency: 18.6 µM (active)
[2]
  Potency: 20.9 µM (active)

## CC1=C(c2ccc(O)cc2)[C@H](c2ccc(OCCN3CCCCC3)cc2)Oc2cc(O)ccc21
[2]
  Potency: inactive

## O=C(Nc1cccc(Nc2ncc(Br)c(NCCc3cnc[nH]3)n2)c1)N1CCCC1
[4]
  Potency: 1.66 µM (active)
[1]
  Potency: 1.18 µM (active)
[3]
  Potency: 5.25 µM (active)

## O=C(NO)C1(CS(=O)(=O)c2ccc(Oc3ccc(Cl)cc3)cc2)CCOCC1
[4]
  Potency: 8.33 µM (active)

## CN(C)c1ccc(O)c2c1C[C@H]1C[C@H]3[C@H](N(C)C)C(=O)C(C(N)=O)=C(O)[C@@]3(O)C(=O)C1=C2O
[4]
  Potency: 13.2 µM (active)
[1]
  Potency: inactive

## Cc1noc(-c2ccc(-c3ccc(C4(C(=O)O)CC4)cc3)cc2)c1NC(=O)O[C@H](C)c1ccccc1
[2]
  Potency: inactive

## Cc1ccc(-c2ncc(Cl)cc2-c2ccc(S(C)(=O)=O)cc2)cn1
[4]
  Potency: inactive
[1]
  Potency: inactive
[3]
  Potency: inactive
[2]
  Potency: inactive

## CC(=O)N1CCN(c2ccc(NC(=O)Cc3cnc(-c4ccnc(F)c4)c(C)c3)nc2)CC1
[2]
  Potency: inactive

## COc1ccc2[nH]c(C(=O)N3CCC(CC(C)(C)O)CC3)cc2c1
[4]
  Potency: inactive
[1]
  Potency: inactive
[2]
  Potency: inactive

## COc1ccc2c(c1)[C@]1(C[C@H]1c1ccc3c(/C=C/c4ccc(CN5C[C@@H](C)O[C@@H](C)C5)cc4)n[nH]c3c1)C(=O)N2
[4]
  Potency: 1.32 µM (active)
[1]
  Potency: 18.6 µM (active)
[3]
  Potency: 0.417 µM (active)
[2]
  Potency: 0.132 µM (active)

## NCCCC[C@H](NC(=O)[C@@H](NC(=O)[C@H](Cc1c[nH]c2ccccc12)NC(=O)[C@H](CCCCN)NC(=O)[C@H](CCCCN)NC(=O)[C@H](Cc1c[nH]c2ccccc12)NC(=O)[C@H](Cc1c[nH]c2ccccc12)NC(=O)[C@H](CCCCN)NC(=O)[C@@H](N)CCCCN)C(c1ccccc1)c1ccccc1)C(N)=O (H-KKWWKKW[Dip]K-NH2)
[1]
  Potency: inactive
[2]
  Potency: inactive

## CN1C(=O)N(c2cc(Cl)cc(Cl)c2)C(=O)[C@]12CN(Cc1cc(C(=O)O)cs1)C[C@H]2c1ccc(C#N)cc1
[4]
  Potency: inactive
[1]
  Potency: inactive
[2]
  Potency: inactive

## Cc1c(O)cccc1C(=O)NC(CSc1ccccc1)C(O)CN1CC2CCCCC2CC1C(=O)NC(C)(C)C (configuration not stated)
[2]
  Potency: 26.3 µM (active)

## O=C1NC(=O)/C(=C\c2ccc(-c3ccc(F)cc3)o2)S1
[5]
  Potency: inactive
[3]
  Potency: inactive
[2]
  Potency: inactive

## CN(C)CCNC(=O)COc1c2cccc1Cc1cccc(c1OCC(=O)NCCN(C)C)Cc1cccc(c1OCC(=O)NCCN(C)C)Cc1cccc(c1OCC(=O)NCCN(C)C)C2
[1]
  Potency: 0.428 µM (active)
[3]
  Potency: 0.428 µM (active)

## CO[C@H]1C[C@@H]2CC[C@@H](C)[C@@](O)(O2)C(=O)C(=O)N2CCCC[C@@H]2C(=O)O[C@H]([C@@H](C)C[C@@H]2CC[C@H](O)[C@H](OC)C2)CC(=O)[C@H](C)C=C(C)[C@@H](O)[C@@H](OC)C(=O)[C@H](C)C[C@H](C)C=CC=CC=C1C
[1]
  Potency: 0.0017 µM (active)

## Cc1onc(-c2ccccc2)c1-c1ccc(S(N)(=O)=O)cc1
[4]
  Potency: inactive
[2]
  Potency: inactive
